Outcome data for 29 compounds are collected here from PubChem BioAssay AID493004 (Broad Institute, 2010).

Each structure is given as a SMILES string. Hit rate of the full screen: of about 2,300 compounds, fewer than 10 were called active.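 Rule for the calls: active = Signal drops as the depositor expects, and the fitted half-maximal dose is no more than ten times the top valid tested dose; inconclusive = Poor fit, or a flat curve whose signal drops by 30% to 70%; inactive = the rest.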 These entries were drawn from the full list.

The nature of this assay: Mot1-301 yeast growth enhancement – whole organism, S. cerevisiae, ATP luminescence, cherry-picked samples, SUMO pathway inhibitor project, dose response (AID 493004).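 Note: more negative values mean stronger growth rescue toward the control strain.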 To be noted: S. cerevisiae Mot1-301 galactose growth, 24 h, -100 = growth of slx-deleted rescue strain; series mostly up to 42 µM.
On to `Cc1ccc(CC2CC(=O)N(c3ccc4c(c3)OCCO4)C2=O)cc1` (centres undefined), for which the outcome was inactive.
Regarding `O=C(CCc1ccccc1)NNC(=O)c1ccc(Br)cc1`, the result was inactive.
For `Cc1ccc(N2C(=O)C3N=NN(CC(=O)N4N=C(c5cccc6ccccc56)CC4c4ccccc4)C3C2=O)cc1` (centres undefined), the outcome was inactive.
Consider `CC1CCN(Cc2nc3c(c(=O)n(C)c(=O)n3C)n2CCc2ccccc2)CC1`, for which the outcome was inactive.
Regarding `COc1cc(CNCc2ccc3c(c2)OCO3)c([N+](=O)[O-])cc1OC`, the result was inactive.
The value for `O=C(Nc1ccccc1N1CCN(c2ccccc2)CC1)c1cccc(F)c1` was “inactive”; that for `N#CC(C#N)=CN=c1ccn(Cc2ccc(Cl)cc2Cl)cc1` was “inactive”.
Turning to `Cc1cccc(C)c1NC(=O)C(Cl)C(=O)c1ccccc1` (centres undefined), the outcome was inactive.
`Cc1cc(C)cc(NC(=O)C2CCCN(S(=O)(=O)c3ccc4[nH]c(=O)ccc4c3)C2)c1` (centres undefined): the outcome was inactive.
With `Cc1cc(Br)ccc1NC(=O)c1cnc(N2CCN(c3ccccn3)CC2)c2ccccc12`, the outcome was inactive.
As for `Cc1ccc2c(c1)C(O)(CC(=O)c1cccnc1)C(=O)N2` (centres undefined), the outcome was inactive.
With `COc1ccc(OCCC(=O)c2ccc(OC)cc2)cc1`, the outcome was inactive.
`CCN(CC)C(=O)CSc1nnc(CNc2ccc(F)cc2)n1Cc1ccco1`: the result was inactive.
As for `O=Cc1ccc(Oc2cccc(C(F)(F)F)c2)nc1`, the outcome was inactive.
To `Cc1cc(C)cc(C(=O)NC(CC(N)=O)c2ccc(N3CCC(N4CCCCC4)CC3)c([N+](=O)[O-])c2)c1` (centres undefined) belongs “inactive”; to `CCCC(=O)N(CCN1CCOCC1)c1nc2ccc(OCC)cc2s1`, “inactive”.
Consider `CC1=CC(=O)C=CC1(C)C(Cl)(Cl)Cl` (centres undefined), for which the result was inactive.
The value for `CCc1nc2ccccc2c(C(=O)OC2CCCCC2=O)c1C` (centres undefined) was “inactive”.
To `COC(=O)c1cc2occc2n1Cc1nc(-c2ccccc2C)oc1C` belongs “inactive”.
The value for `CCC(C)[C@H]1COCCS(=O)(=O)N1Cc1ccc(C)cc1` (some centres undefined) was “inactive”.
As for `Cc1nc2sc(C(c3ccco3)N3CCOCC3)c(O)n2n1` (centres undefined), the outcome was inactive.
For the compound `COc1ccc(S(=O)(=O)N2CCOC2CNC(=O)C(=O)NCc2ccncc2)cc1C` (centres undefined), the outcome was inactive.
As for `O=C(NNS(=O)(=O)c1c(F)cc(F)c(Cl)c1F)C12CC3CC(CC(C3)C1)C2`, the result was inactive.
Regarding `CCn1c(SCC(=O)N/N=C/c2ccccc2OCC(=O)O)nnc1-c1ccc(C(C)(C)C)cc1`, the result was inactive.
For `C=C(Cl)COC(=O)C1C2C=CC(C2)C1C(=O)O` (centres undefined), the result was inactive.
The value for `CCOc1ccc(N(CC)S(=O)(=O)c2cccc3nsnc23)cc1` was “inactive”; that for `CCC(CC)C(=O)Nc1ccc(S(=O)(=O)Nc2nccs2)cc1` was “inactive”.
On to `O=c1c2c(ncn1Cc1ccccc1)nc1n2CCC1`, for which the result was inactive.
To `Cc1ccc(S(=O)(=O)CCC(=O)OCC(=O)N(C)C2CCS(=O)(=O)C2)cc1` (centres undefined) belongs “inactive”.
